The values below come from patent publication US20160355875, “METHODS AND KITS FOR DETECTING NUCLEIC ACID SEQUENCES OF INTEREST USING DNA-BINDING PROTEIN DOMAIN” (CELLECTIS, published 2016).

For this assay, the target named is T1, TALE RAGT2-Renila luciferase fusion (pCLS24992) (artificial, UniProt P14727 SEQ:21-699).
T1 chain: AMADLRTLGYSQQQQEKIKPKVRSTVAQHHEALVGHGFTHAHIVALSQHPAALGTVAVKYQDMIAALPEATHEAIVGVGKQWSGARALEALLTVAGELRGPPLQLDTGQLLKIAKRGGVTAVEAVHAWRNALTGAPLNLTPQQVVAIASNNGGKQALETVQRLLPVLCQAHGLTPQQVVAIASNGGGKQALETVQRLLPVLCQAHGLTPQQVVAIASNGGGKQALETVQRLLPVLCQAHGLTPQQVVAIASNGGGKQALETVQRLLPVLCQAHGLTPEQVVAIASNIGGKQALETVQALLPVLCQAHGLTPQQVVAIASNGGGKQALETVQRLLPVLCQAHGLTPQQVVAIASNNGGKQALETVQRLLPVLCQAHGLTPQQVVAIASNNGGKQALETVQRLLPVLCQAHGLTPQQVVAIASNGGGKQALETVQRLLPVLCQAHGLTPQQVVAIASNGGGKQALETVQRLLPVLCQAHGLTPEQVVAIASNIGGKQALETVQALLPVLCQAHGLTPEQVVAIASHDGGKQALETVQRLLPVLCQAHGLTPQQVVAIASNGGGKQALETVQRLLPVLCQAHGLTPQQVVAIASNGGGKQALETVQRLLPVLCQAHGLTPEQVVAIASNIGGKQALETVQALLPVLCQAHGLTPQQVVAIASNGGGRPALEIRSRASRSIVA
As to the kind of experiment: mutation at T0 reduces luminescence by more than 60%; capture plus TALE binding. Conditions: tags: N-terminal His tag, C-terminal Renilla luciferase fusion; deltaN152 N-terminal domain, C11 C-terminal truncation; expressed in E. coli; label: biotin on bait; mismatched duplex. Here is the method:
Different ssDNA targets (SEQ ID NO 6-20) harboring unique or multiple mutations with respect to the ssDNA wild type pray (SEQ ID NO 5, 10 pmol) were synthesized and used to assess the specificity of TALE RAGT2-Renila detector system. We first studied the effect of increasing amount of mutation within the ssDNA target on the luminescence of TALE RAGT2-Renila according to the detection protocol described earlier. Briefly, 10 pmol of ssDNA wild type or mutated were incubated with the ssDNA biotinylated pray already immobilized on the streptavidine coated plate. The mixture was heated and allow to cool down to RT. After washing the well with high and low salt containing TBST buffers, an excess of TALE RAGT2-Renila was added to the well (^{˜}300 pmol total), the unbound was then removed by two low salt buffer washing steps and the reaction mixture was added to determine luminescence. The luminescence obtained for each of the ssDNA prays used is illustrated in FIG. 20.

B1: pray SEQ 6 :bait (dsDNA)
DNA 1: CATGGTTTATGGTTACTTATGG
DNA 2: GTACAAAAAAGCAGTCGACTAGGGATAACAGGGTAATTATATAAACCTAACCCTCTTAGCATGAAGGTACCATAAGTAACCATAAACAATG
Take B1: the binding signal is < 40 % of WT.
